proKLK7 act = proKLK7 (human) activation, primary screen. P49862. purified proKLK7, EDANS-DABCYL substrate fluorescence; 100% is mature enzyme control, 0% vehicle. activation, % at 7 µM. 370,000 compounds, 0.9% hits. AID 652039;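 active means activation above the mean of all tested compounds plus 3 SD, computed per campaign excluding outliers beyond control limits, cut at about 13% in these data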
ADAM17 inh = inhibitors of human ADAM17; recombinant ADAM17, EDANS/DABCYL FRET peptide cleavage; inhibition, % at 6.95 µM; 370,000 compounds, 0.83% hits;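 active means inhibition above the mean of compounds lying between control limits plus 3 SD, set per campaign, cut at about 8.5% in these data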
Target sequence (P78536 215-824 limits assumed): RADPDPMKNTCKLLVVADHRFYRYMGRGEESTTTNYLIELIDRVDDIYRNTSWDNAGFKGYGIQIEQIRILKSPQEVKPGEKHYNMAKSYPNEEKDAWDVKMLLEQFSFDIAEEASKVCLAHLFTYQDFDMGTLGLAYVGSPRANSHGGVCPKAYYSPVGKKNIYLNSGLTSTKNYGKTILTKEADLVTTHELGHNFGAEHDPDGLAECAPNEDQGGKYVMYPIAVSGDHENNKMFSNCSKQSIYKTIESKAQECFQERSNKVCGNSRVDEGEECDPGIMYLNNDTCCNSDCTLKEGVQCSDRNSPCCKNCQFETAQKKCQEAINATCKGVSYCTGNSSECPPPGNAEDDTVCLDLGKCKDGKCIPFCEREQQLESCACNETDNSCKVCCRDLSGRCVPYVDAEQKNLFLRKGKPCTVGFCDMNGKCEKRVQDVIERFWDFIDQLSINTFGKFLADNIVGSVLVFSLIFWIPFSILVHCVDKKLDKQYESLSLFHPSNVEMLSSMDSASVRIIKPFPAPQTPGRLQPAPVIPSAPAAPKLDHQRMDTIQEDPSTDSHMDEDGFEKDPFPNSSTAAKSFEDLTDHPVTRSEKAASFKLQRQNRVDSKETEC
FGF22 binding = FGF22 (human) thermal shift binding; Q9HCT0; recombinant FGF22 thermal shift, SYPRO orange fluorescence; percent of sucrose octasulfate shift, DMSO zero; activity (Tm shift, normalised), % at 9.99 µM; 340,000 compounds, 1.5% hits; AID 651658;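 active means mean Tm shift, scaled 0 neutral to 100 positive control, at about 1.3% or above, every replicate too, limit read from the data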
rRNA inh HTS = inhibitors of bacterial rRNA selective over humanized ribosomes; GFP signal change (wild-type ribosome), % (concentration not given with the values); 350,000 compounds, 1.6% hits; AID 720706; E. coli WT GFP vs humanized-ribosome RFP mutants, fluorescence, 24 h; active compounds read low; DMSO median 0, no signal -100;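 active means significant combined selectivity score with lowered wild-type GFP, culture density cut under 30%, mutant RFP and density less affected; inactive means any of these conditions unmet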
ADAM10 inh = inhibits human ADAM10. AID 720582. 370,000 compounds, 0.62% hits. recombinant ADAM10, EDANS/DABCYL FRET peptide cleavage, 3 h. inhibition, % at 7 µM. O14672;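 active means inhibition above a per-campaign cutoff equal to the mean of compounds falling between control-based bounds plus 3 SD, cut at about 20% in these data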
Numbers stand for hits. Shown are actives, neighbours in structure and some others; about 3.8% of the full set was active somewhere.

Results for NNc1nc2c(-c3ccc(F)cc3)nnn2c2ccccc12 ?
proKLK7 act: inactive; ADAM17 inh: inactive; FGF22 binding: inactive; rRNA inh HTS: -16.6; ADAM10 inh: inactive

Results for COc1ccc(CN(C)C[C@@H]2Oc3ccc(NC(=O)NC(C)C)cc3CC(=O)N([C@@H](C)CO)C[C@@H]2C)cc1 ?
FGF22 binding: inactive; rRNA inh HTS: inactive

How did OC(c1ccccc1)c1ncc(-c2ccc(C(F)(F)F)cc2)[nH]1 (centres undefined) do in these assays?
proKLK7 act: inactive; ADAM17 inh: inactive; FGF22 binding: inactive; rRNA inh HTS: inactive; ADAM10 inh: inactive

How did N#C[C@@H]1[C@@H](c2ccc(-c3ccncc3)cc2)[C@@H](CO)N1C(=O)C1CCC1 do in these assays?
FGF22 binding: inactive; rRNA inh HTS: inactive

Results for N#CC1=C2SCC(O)(c3ccccc3)N2C(=O)CC1c1cccs1 (centres undefined) ?
proKLK7 act: inactive; ADAM17 inh: inactive; FGF22 binding: inactive; rRNA inh HTS: -37; ADAM10 inh: inactive

How did COC(=O)Cc1c(C)c2ccc(OCC(=O)N3CCC(C)CC3)c(C)c2oc1=O do in these assays?
proKLK7 act: inactive; ADAM17 inh: inactive; FGF22 binding: inactive; rRNA inh HTS: inactive; ADAM10 inh: inactive

How did O=C(Cc1ccc(Cl)cc1)NCC(=O)N1CCC2(CC1)NCCc1[nH]cnc12 do in these assays?
proKLK7 act: inactive; ADAM17 inh: inactive; FGF22 binding: 43; rRNA inh HTS: inactive; ADAM10 inh: inactive

Results for C[C@H](CO)N1C[C@H](C)[C@@H](CN(C)S(=O)(=O)c2cccs2)Oc2c(NS(=O)(=O)c3cccs3)cccc2C1=O ?
rRNA inh HTS: inactive

Results for Cc1nc2cc(NC(=O)C3COc4ccccc4O3)ccc2s1 (centres undefined) ?
proKLK7 act: inactive; ADAM17 inh: inactive; FGF22 binding: 43; ADAM10 inh: inactive

Results for COc1ccc(NC(=O)N(C)C[C@H]2Oc3ccc(NS(=O)(=O)c4ccccc4)cc3C(=O)N([C@H](C)CO)C[C@H]2C)cc1 ?
FGF22 binding: inactive; rRNA inh HTS: inactive

How did Cc1[nH]c2ccccc2c1/C=N/NC(=O)c1cccs1 do in these assays?
proKLK7 act: inactive; ADAM17 inh: inactive; FGF22 binding: inactive; rRNA inh HTS: -24; ADAM10 inh: inactive

Results for CC1CCCC(C)N1/N=C/c1ccc(Cl)cc1 (centres undefined) ?
proKLK7 act: inactive; ADAM17 inh: inactive; ADAM10 inh: inactive

What do the screens show for `O=C(Nc1cccc(-c2nc3ccccc3c(=O)o2)c1)c1ccccc1`?
proKLK7 act: inactive; ADAM17 inh: inactive; FGF22 binding: inactive; rRNA inh HTS: -20.1; ADAM10 inh: inactive

Results for Cc1ccccc1S(=O)(=O)N(C)C[C@H]1OCc2ccccc2-c2ccccc2C(=O)N([C@@H](C)CO)C[C@@H]1C ?
rRNA inh HTS: inactive

Results for Cc1onc(-c2c(Cl)cccc2Cl)c1-c1nc2cc(Cl)ccc2c(=O)o1 ?
proKLK7 act: inactive; ADAM17 inh: inactive; FGF22 binding: inactive; rRNA inh HTS: -33.8; ADAM10 inh: inactive

What do the screens show for `CC1(C)CC(=O)C(C2C3=C(CC(C)(C)CC3=O)Oc3ccccc32)C(=O)C1` (centres undefined)?
proKLK7 act: inactive; ADAM17 inh: inactive; FGF22 binding: inactive; rRNA inh HTS: -22.1; ADAM10 inh: inactive

How did CC(C)NC(=O)Nc1ccc2c(c1)C(=O)N(C)[C@H]1CC[C@H](CC(=O)NC3CCCCC3)O[C@H]1CO2 do in these assays?
FGF22 binding: inactive; rRNA inh HTS: inactive

How did CCCCc1ccc(NC(=O)CSc2nc3ncccc3[nH]2)cc1 do in these assays?
proKLK7 act: inactive; ADAM17 inh: inactive; FGF22 binding: inactive; rRNA inh HTS: -26; ADAM10 inh: inactive

What do the screens show for `CN(CC(=O)NC1CC(C)(C)NC(C)(C)C1)S(=O)(=O)c1cc(Cl)ccc1Cl`?
proKLK7 act: inactive; ADAM17 inh: inactive; FGF22 binding: 43; rRNA inh HTS: inactive; ADAM10 inh: inactive

What do the screens show for `CCn1c(=O)c([N+](=O)[O-])c(N2CCOCC2)c2ccccc21`?
proKLK7 act: inactive; ADAM17 inh: inactive; ADAM10 inh: inactive

Results for C[C@H](CO)N1C[C@H](C)[C@@H](CN(C)C(=O)Nc2ccc(F)cc2)Oc2c(NC(=O)c3cnccn3)cccc2C1=O ?
FGF22 binding: inactive; rRNA inh HTS: inactive

What do the screens show for `Cn1c(N2CCN(C(c3ccccc3)c3ccccc3)CC2)nc2ccccc21`?
proKLK7 act: inactive; ADAM17 inh: inactive; FGF22 binding: inactive; rRNA inh HTS: -26.2; ADAM10 inh: inactive

What do the screens show for `Cc1cc(C(=O)Nn2c(C)nc3ccccc3c2=O)ccc1[N+](=O)[O-]`?
proKLK7 act: inactive; ADAM17 inh: inactive; FGF22 binding: inactive; rRNA inh HTS: inactive; ADAM10 inh: inactive

What do the screens show for `COc1ccc(Oc2c(C)oc3c(CN4CCOCC4)c(O)ccc3c2=O)cc1`?
proKLK7 act: inactive; ADAM17 inh: inactive; ADAM10 inh: inactive

How did CCN1CCN(C(=O)c2cnn3c(C(F)F)cc(-c4ccc(C)cc4)nc23)CC1 do in these assays?
proKLK7 act: 12.9; ADAM17 inh: inactive; ADAM10 inh: inactive

What do the screens show for `NC(=O)c1ccc(=O)n(C2OC(CO)C(O)C2O)c1` (centres undefined)?
proKLK7 act: inactive; ADAM17 inh: inactive; FGF22 binding: 44; rRNA inh HTS: inactive; ADAM10 inh: inactive

Results for O=C(N/N=C/c1cn(Cc2cccc(F)c2)c2ccccc12)c1cc(O)cc(O)c1 ?
proKLK7 act: inactive; ADAM17 inh: inactive; FGF22 binding: inactive; rRNA inh HTS: -24; ADAM10 inh: inactive

How did O=C(NCC[C@@H]1CC[C@H](NC(=O)C2CC2)[C@H](CO)O1)c1ccc(F)cc1 do in these assays?
FGF22 binding: inactive; rRNA inh HTS: inactive

Results for Cc1cc(C)cc(NC(=O)c2cc3c(=O)n4ccccc4nc3s2)c1 ?
proKLK7 act: inactive; ADAM17 inh: inactive; FGF22 binding: inactive; rRNA inh HTS: inactive; ADAM10 inh: inactive

How did CO[C@H]1CN(C)C(=O)c2ccc(NC(=O)Nc3ccccc3F)cc2OC[C@H](C)N(C(C)=O)C[C@@H]1C do in these assays?
FGF22 binding: inactive; rRNA inh HTS: inactive

How did Cc1ccc(-c2csc3ncnc(OCC(=O)NC(=O)NCc4ccco4)c23)cc1 do in these assays?
proKLK7 act: inactive; ADAM17 inh: inactive; FGF22 binding: inactive; rRNA inh HTS: -29; ADAM10 inh: inactive

How did Cc1ccc(S(=O)(=O)NC(CC(=O)OCc2ccccc2)C(=O)OCc2ccccc2)cc1 (centres undefined) do in these assays?
proKLK7 act: inactive; ADAM17 inh: inactive; FGF22 binding: 29.6; ADAM10 inh: inactive

How did Cc1ccccc1C(=O)NCC(=O)O do in these assays?
proKLK7 act: inactive; ADAM17 inh: inactive; FGF22 binding: 43; rRNA inh HTS: inactive; ADAM10 inh: inactive

What do the screens show for `O=C(C[C@H]1C=C[C@H](NC(=O)c2ccncc2)[C@H](CO)O1)Nc1ccc(-c2ccccc2)cc1`?
rRNA inh HTS: inactive

Results for c1ccc(CSc2nc3ncncc3[nH]2)cc1 ?
proKLK7 act: inactive; ADAM17 inh: inactive; FGF22 binding: inactive; rRNA inh HTS: inactive; ADAM10 inh: inactive
